# About 14,000 (4.5%) of roughly 310,000 compounds showed an effect of 50% or more. The effect is printed as a negative number. This is one part of a sample in which strong results are shown more often than they occur.
# Molecular target: human ether-à-go-go-related gene (hERG) potassium channel (human, UniProt Q12809)
# Assay: primary screen, population patch clamp on CHO cells stably expressing hERG; higher = less effect of the substance
# 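Note: peak tail current of the secondary pulse compared with the same well before compound.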
# Sequence of human ether-à-go-go-related gene (hERG) potassium channel (Q12809 whole entry, looked up): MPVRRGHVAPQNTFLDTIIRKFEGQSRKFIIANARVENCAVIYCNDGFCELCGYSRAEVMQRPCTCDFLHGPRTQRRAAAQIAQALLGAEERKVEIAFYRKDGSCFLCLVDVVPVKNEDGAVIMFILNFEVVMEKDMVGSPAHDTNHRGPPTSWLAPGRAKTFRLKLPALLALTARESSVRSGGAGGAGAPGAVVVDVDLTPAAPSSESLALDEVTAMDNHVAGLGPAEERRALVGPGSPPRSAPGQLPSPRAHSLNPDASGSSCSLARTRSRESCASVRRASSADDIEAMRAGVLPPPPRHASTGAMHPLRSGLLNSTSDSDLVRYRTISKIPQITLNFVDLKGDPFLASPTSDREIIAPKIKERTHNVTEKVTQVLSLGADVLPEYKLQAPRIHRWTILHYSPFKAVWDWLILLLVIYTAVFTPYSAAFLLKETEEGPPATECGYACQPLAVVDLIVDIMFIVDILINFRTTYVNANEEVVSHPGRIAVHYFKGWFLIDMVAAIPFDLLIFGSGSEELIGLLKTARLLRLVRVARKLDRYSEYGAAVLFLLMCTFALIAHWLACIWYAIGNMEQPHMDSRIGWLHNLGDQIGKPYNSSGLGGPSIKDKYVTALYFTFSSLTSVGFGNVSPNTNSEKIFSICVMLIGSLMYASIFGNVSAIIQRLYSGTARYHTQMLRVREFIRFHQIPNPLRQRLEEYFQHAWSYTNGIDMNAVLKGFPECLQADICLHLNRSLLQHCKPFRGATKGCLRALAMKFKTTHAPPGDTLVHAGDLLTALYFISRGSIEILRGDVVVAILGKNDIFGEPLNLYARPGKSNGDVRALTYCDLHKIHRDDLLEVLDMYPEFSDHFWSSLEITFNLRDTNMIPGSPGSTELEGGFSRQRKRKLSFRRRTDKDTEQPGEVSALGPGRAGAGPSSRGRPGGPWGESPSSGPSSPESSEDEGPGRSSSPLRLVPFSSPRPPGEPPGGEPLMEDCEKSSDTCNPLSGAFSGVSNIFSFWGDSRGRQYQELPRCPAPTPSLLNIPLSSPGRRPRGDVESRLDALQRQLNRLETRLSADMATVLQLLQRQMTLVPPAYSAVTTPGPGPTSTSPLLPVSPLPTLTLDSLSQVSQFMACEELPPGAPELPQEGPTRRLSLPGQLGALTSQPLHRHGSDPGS
row,SMILES,"hERG current change (%, negative = inhibition) at 10uM [%]"
1,Cc1nc2ccccc2c(=O)n1-c1ccc(Cl)c(Cl)c1,-8.26
2,COC(=O)c1ccc(CN2C(=O)c3ccccc3C2=O)cc1,8.01
3,Cc1nc([N+](=O)[O-])c(N2CCOCC2)n1Cc1ccccc1,9.64
4,COc1ccc(-n2ncc3c2CC(C)(C)CC3NC(=O)c2cnc(C)cn2)cc1 (stereo not drawn),-4.41
5,CN(C)C(/C=C/Nc1cccc([N+](=O)[O-])c1)=C(C#N)C#N,-11.1
6,COc1ccccc1CN(CC(=O)NCc1ccc(F)cc1)C(=O)c1csnn1,-35.3
7,CC1CCCCN1S(=O)(=O)c1ccc(NC(=O)c2cccs2)cc1 (stereo not drawn),-11.3
8,O=C(Nc1ccccn1)C1CCCN(c2ncnc3c2nc2n3CCCCC2)C1 (stereo not drawn),-34.8
9,CCOc1ccc(NC(=S)N2CCCN(Cc3cccc(Cl)c3)C2)cc1,-17.6
10,Cc1cc(C)cc(NC(=O)C(OC(=O)c2ccc(NC(=O)CC#N)cc2)c2ccccc2)c1 (stereo not drawn),-6.68
11,O=S(=O)(c1ccc(Br)s1)N1CCN(c2ccnc3cc(Cl)ccc23)CC1,-14.8
12,O=C(COC(=O)CNC(=O)c1ccc([N+](=O)[O-])o1)Nc1ncc(Cl)cc1Cl,-54.9
13,Cc1nc2sc(C(c3cccc(F)c3)N3CCCCC3)c(O)n2n1 (stereo not drawn),4.79
14,O=C(CNC(=O)OCc1ccccc1)NC1CCCCCCC1,-2.67
15,CNC(=O)c1cc2c(=O)n3cccc(C)c3nc2n(C(C)C)c1=N,-77.3
16,O=C(CN1C(=O)NC2(CCOc3ccccc32)C1=O)c1ccc(Cl)cc1 (stereo not drawn),-43.5
17,CC(=O)C(C)n1c(CN(C)Cc2ccccc2)nc2c1c(=O)n(C)c(=O)n2C (stereo not drawn),-5.4
18,Cc1ccc(CN2CC(C(=O)Nc3ccc(S(=O)(=O)Nc4cc(C)nc(C)n4)cc3)CC2=O)cc1 (stereo not drawn),15.6
19,N#CC1=C(SCc2ccccc2)NC(=O)C(C#N)C12CCCC2 (stereo not drawn),1.97
20,CC(=O)O[C@H]1C(=O)[C@@]2(C)C([C@H](OC(=O)c3ccccc3)[C@]3(O)C[C@H](OC(=O)[C@H](O)[C@@H](NC(=O)Cc4ccccc4)c4ccccc4)C(C)=C1C3(C)C)[C@]1(OC(C)=O)CO[C@@H]1C[C@@H]2O (stereo partly drawn),16.6

row,SMILES,"hERG current change (%, negative = inhibition) at 10uM [%]"
1,Cn1c(SCc2nc(-c3ccc(Cl)cc3)no2)nnc1-c1ccco1,-53.2
2,O=C(c1ccc2c(c1)OCCO2)N1CCN(c2ncc(C(F)(F)F)cc2Cl)CC1,-41.3
3,O=C(NCCc1ccccc1)c1ccc(CS(=O)Cc2ccc(Cl)cc2)o1 (stereo not drawn),-58.8
4,O=C(CCNS(=O)(=O)c1cccs1)N1CCN(c2cccc(Cl)c2)CC1,-10.3
5,CC(C)Cc1nnc(NC(=O)CCC(=O)NC2CCCCCC2)s1,-48.6
6,COCCNC(=O)CN(c1cccc(OC)c1)S(=O)(=O)c1ccc(C)cc1,-12.2
7,COc1cc(SC)ccc1C(=O)N1CCN(S(=O)(=O)/C=C/c2ccccc2)CC1,-56.5
8,COc1ccc([N+](=O)[O-])cc1N(CC(O)CN1CCCCC1)S(=O)(=O)c1ccccc1 (stereo not drawn),-11.2
9,CN(Cc1ccccc1)C(=O)c1cc2ccccc2o1,-23
10,Cn1c(=O)c2c(SCc3cccnc3)nc(C3CC3)nc2n(C)c1=O,-9.63
11,Clc1ccc(C(c2nnnn2C2CCCC2)N2CCSCC2)cc1 (stereo not drawn),-24.4
12,CC(=O)NC(Cc1ccc(F)cc1)C(=O)NC1CCN(c2nnnn2-c2ccccc2)CC1 (stereo not drawn),-41
13,O=C(Nc1cccc(-c2cn3ccccc3n2)c1)c1cccc(Cl)c1,4.75
14,Cc1sc2nc(CN3CCCCC3)nc(N3CCN(C(=O)c4ccco4)CC3)c2c1C,-75
15,CCCCNC(=O)N1CCN(c2ccnc3cc(Cl)ccc23)CC1,-78.2
16,Cc1cc(C)c2nc(N(CCN(C)C)C(=O)c3ccc4ccccc4c3)sc2c1.Cl,11.6
17,CCc1c(C)nc2ncnn2c1N1CCC(C(=O)Nc2ccc(C)cc2)CC1,-55.9
18,CCOC(=O)N1CCN(C(=O)C(NS(=O)(=O)c2cccc3nsnc23)c2ccccc2)CC1 (stereo not drawn),-47.1
19,CC(=O)N1CCN(Cc2nc3cc(NC(=O)c4ccccc4)ccc3n2C)CC1,15.8
20,CCOC(=O)C1(Cc2ccc(Cl)cc2)CCN(Cc2nccn2CC)CC1,-67.6

row,SMILES,"hERG current change (%, negative = inhibition) at 10uM [%]"
1,O=C(NN=C1C2CC3CC1CC(Cl)(C3)C2)c1cccs1,8.54
2,COc1ccc(Cl)c2sc(N(CCN(C)C)C(=O)c3ccc4c(c3)OCCO4)nc12.Cl,-29.2
3,O=C(O)C(=O)O.c1ccc(CNc2nc(CN3CCOCC3)nc3scc(-c4ccccc4)c23)cc1,-20.6
4,Cc1cccc(C)c1OCc1cc(C(=O)N2CCC(c3ccncc3)CC2)no1,-55.8
5,COc1cccc(-n2c(SCC(=O)NCCC3=CCCCC3)nc3n[nH]c(C)c3c2=N)c1,-58.9
6,c1ccc(N2CCN(c3ncnc4c3oc3ccccc34)CC2)cc1,2.36
7,Cc1cc(C)c(C)c(S(=O)(=O)N2CCN(c3ncnc4sc(C)c(C)c34)CC2)c1C,8.21
8,CCn1c(NC(=O)C2CCCCC2)nc2ccccc21,8.36
9,Cc1ccc(NC(=O)Cn2c(CCC(=O)O)ccc2-c2cccs2)cc1,-2.61
10,Clc1ccc(C(c2ccccc2)N2CCNCC2)cc1 (stereo not drawn),-22.7
11,O=C(O)CN1C(=O)/C(=C\c2ccccc2OCc2ccc(Cl)cc2)SC1=S,15.3
12,CC(C)CCN1CCN(Cc2cccc(C(F)(F)F)c2)CC1CCO (stereo not drawn),-55.1
13,Cc1ccc(C)c(N2CCN(C(=O)Cc3c(C(=O)O)[nH]c4ccc(Cl)cc34)CC2)c1,10.1
14,CCN(CC)CCn1c(SCC(=O)NCc2ccccc2)nc2c(sc3ccccc32)c1=O,-29.3
15,O=C1CCC(C(=O)N2CCC(O)CC2)CN1CCc1ccc(Cl)cc1 (stereo not drawn),1.38
16,Cc1ccn2cc(CCNC(=O)c3ccc(Br)o3)nc2c1,-57.5
17,COCCN(CCOC)c1nc(-c2ccc([N+](=O)[O-])cc2)nc2ccccc12,-34.3
18,O=C(OCCNc1ccc(C(F)(F)F)cc1[N+](=O)[O-])c1cc2ccccc2oc1=O,4.72
19,COc1ccc(CN2CC[C@H]3C=CC[C@@H](C(=O)N4CCOCC4)[C@H]3C2=O)cc1OC,7.75
20,CCCCn1c(SCC(=O)NC(C)CC)nc2ccc(N3CCOCC3)cc2c1=O (stereo not drawn),-12.8
